Test results taken from PubChem BioAssay AID1159580 (chemical genetic matrix, 2015).
Among all 5,500 compounds or so, about 2,000 (36%) were called active. Roughly 18% stayed inconclusive and do not appear here. Rule as the data show it: active = normalized growth mostly below about 0.91 (no sharp cut-off); inconclusive = no clear call, values can overlap the other calls; inactive = mostly above about 0.92. The list shows a part of the results.

Experiment: chemical genetic growth profiling, strain panel (AID 1159580);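 also: tested at 20 µM; growth read once vehicle control cultures reached saturation at 30 °C; 1 = growth at the plate median or of vehicle wells; lower values mean less growth of the strain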
Conditions: S. cerevisiae deletion strains, growth OD

Measured: normalized growth

CC(C)=CCCC(C)C1CC[C@@]2(C)C3=C(CC[C@]12C)C1(C)CC[C@H](O)C(C)(C)C1CC3 (stereo not given in full)
inactive: locus YBR021W, strain FUR4, hits give low values 0.867 | locus YBR229C, strain ROT2, hits give low values 1.02 | locus YCL029C, strain bik1, hits give low values 0.972 | locus YDL035C, strain GPR1, hits give low values 0.904 | locus YDL074C, strain BRE1, hits give low values 0.962 | locus YDL101C, strain DUN1, hits give low values 0.992 | locus YDL185W, strain tfp1, hits give low values 1.01 | locus YDL192W, strain arf1, hits give low values 0.977 | locus YDR101C, strain arx1, hits give low values 1.01 | locus YDR150W, strain NUM1, hits give low values 1.05 | locus YDR162C, strain NBP2, hits give low values 0.958 | locus YDR318W, strain mcm21, hits give low values 0.985 | locus YDR388W, hits give low values 1.03 | locus YDR502C, strain sam2, hits give low values 0.945 | locus YER110C, hits give low values 1.01 | locus YER155C, strain BEM2, hits give low values 1.03 | locus YER167W, strain BCK2, hits give low values 1.05 | locus YGL086W, strain mad1, hits give low values 1 | locus YGL248W, strain PDE1, hits give low values 0.929 | locus YGR135W, strain pre9, hits give low values 0.941 | locus YGR252W, strain gcn5, hits give low values 0.78 | locus YHR079C, strain IRE1 (second series), hits give low values 1.01 | locus YHR094C, strain hxt1, hits give low values 1.02 | locus YHR129C, strain ARP1, hits give low values 1.04 | locus YHR200W, strain rpn10, hits give low values 1.01 | locus YIL066C, strain RNR3, hits give low values 1.03 | locus YIL073C, strain SPO22, hits give low values 0.923 | locus YIL125W, strain kgd1, hits give low values 1.04 | locus YIR030C, strain dcg1, hits give low values 1.02 | locus YJL095W, strain BCK1, hits give low values 0.947 | locus YJL134W, strain LCB3, hits give low values 1.04 | locus YJL168C, strain set2, hits give low values 1.02 | locus YJL187C, strain SWE1 (second series), hits give low values 0.959 | locus YKL068W, hits give low values 1.03 | locus YKL085W, strain MDH1 (second series), hits give low values 1.05 | locus YKL085W, strain MDH1, hits give low values 1.05 | locus YKR001C, strain vps1, hits give low values 0.94 | locus YLR039C, strain RIC1, hits give low values 0.702 | locus YLR058C, strain SHM2, hits give low values 0.981 | locus YLR102C, strain apc9, hits give low values 1.01 | locus YLR262C, strain YPT6, hits give low values 0.664 | locus YLR268W, strain sec22, hits give low values 0.957 | locus YLR371W, strain rom2, hits give low values 1.02 | locus YLR418C, strain cdc73, hits give low values 0.877 | locus YML016C, strain PPZ1, hits give low values 1.03 | locus YML032C, strain rad52, hits give low values 0.956 | locus YML124C, strain tub3, hits give low values 1.03 | locus YMR078C, strain ctf18, hits give low values 1.03 | locus YMR223W, strain ubp8, hits give low values 0.978 | locus YMR307W, strain GAS1, hits give low values 0.952 | locus YNL067W, strain RPL9B, hits give low values 0.988 | locus YNL128W, strain TEP1, hits give low values 0.98 | locus YNL233W, strain BNI4, hits give low values 0.994 | locus YNL250W, strain rad50, hits give low values 0.966 | locus YNL271C, strain bni1, hits give low values 0.994 | locus YNL298W, strain CLA4, hits give low values 0.924 | locus YNL307C, strain MCK1, hits give low values 0.998 | locus YNR052C, strain pop2, hits give low values 0.961 | locus YOL006C, strain TOP1, hits give low values 0.903 | locus YOL012C, strain htz1 1.68 | locus YOL147C, strain pex11, hits give low values 1.04 | locus YOR061W, strain CKA2, hits give low values 1.01 | locus YOR069W, strain VPS5, hits give low values 1.02 | locus YOR136W, strain idh2, hits give low values 0.998 | locus YOR144C, strain elg1, hits give low values 1.02 | locus YOR184W, strain ser1, hits give low values 0.891 | locus YOR316C, strain cot1, hits give low values 1.02 | locus YPL241C, strain CIN2, hits give low values 1.03 | locus YPR119W, strain clb2, hits give low values 1.03 | locus YPR141C, strain kar3, hits give low values 1.04 | locus YPR163C, strain tif3, hits give low values 0.93 | locus YPR167C, strain met16, hits give low values 0.973 | strain wtn01, hits give low values 0.974
active: locus YGL078C, strain dbp3, hits give low values 0.875 | locus YKL009W, strain mrt4, hits give low values 0.822
